Bioassay records (PubChem)
Sa growth inh – S. aureus growth inhibition. S. aureus RN4220 growth, OD600, 20 h, 42 °C; hits give low values. relative growth, % (no concentration beside the values). 170,000 tested, 0.53% active. AID 720641;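 active means relative growth at most 50% at the other temperature and 20+ points below 30 °C, or under 10% at both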
Sa helicase inh – S. aureus DNA helicase inhibition; purified S. aureus helicase, fluorescence unwinding assay; AID 485395; inhibition, % (test concentration not listed); 120,000 tested, 0.05% active; in the data active means inhibition above about 25%, passing the limit was not always enough
Each line names hits and unclear results; the compound was inactive in the other large screens; ! = a repeat was not active. Compounds with a hit are over-represented: about 0.52% of the library has one in this group of screens.

O=C(/C=C(\O)c1ccccc1)C(=O)Nc1cccc(F)c1	Sa growth inh -0.6
CC(=O)N1CCc2c(sc(NC(=O)/C=C/c3ccccc3)c2C#N)C1	none (no result: Sa growth inh)
O=c1cc[nH]cc1-c1ccc(Cl)cc1	Sa growth inh -0.8
CCC(Oc1ccccc1)C(=O)N1CCCCC1C (stereo not given)	none
Fc1ccc(Nc2nc(-c3ccncc3)nc3ccccc23)cc1	none
O=C(O)c1cnc2ccccn2c1=O	none
CCN(CC)CCOc1ccccc1	none
CC(NC(=O)c1cc(=O)c2ccccc2o1)C(c1ccccc1)N1CCOCC1 (stereo not given)	Sa helicase inh 35.0
CCC(Sc1nnc2c3ccccc3n(C)c2n1)C(=O)Nc1nnc(C(F)(F)F)s1 (stereo not given)	none
COc1cccc(NC(=S)N/N=C/c2ccc(O)cc2)c1	none
CN(C)[C@@H]1C(=O)C(C(=O)NCN2CCCC2)=C(O)[C@@]2(O)C(=O)C3=C(O)c4c(O)cccc4[C@@](C)(O)[C@H]3C[C@@H]12	none (no result: Sa helicase inh)
CCn1cc(C(=O)O)c(=O)c2cc(F)c(N3CCNCC3)cc21	Sa growth inh -0.1 (no result: Sa helicase inh)
CCOc1ccc2sc(NC(=O)CN3C(=O)C4C5C=CC(C5)C4C3=O)nc2c1 (stereo not given)	none
CCN1CCN(Cc2ccc(NC(=O)c3cc4ccc5cccnc5c4[nH]3)cc2)CC1	Sa helicase inh 91.0
c1ccc(-c2ccc3ccccc3n2)nc1	none
Nc1nc(=S)nc(Cc2ccc3c(c2)CCC3)[nH]1	Sa growth inh 45
COc1cc(C=C2C(=O)NC(=O)NC2=O)cc(Br)c1OCc1c(C)no[n+]1[O-]	none
COc1cc2c(cc1OC)CC(C)(C)N(C(=O)c1ccccc1)C2	none (no result: Sa growth inh)
CCN1/C(=C/C=C2\SC(=S)N(C)C2=O)Oc2ccccc21	none
CCn1cc(C(=O)NCc2cccnc2)c(=O)c2cc(S(=O)(=O)N3CCCC3)ccc21	none
NC(=O)c1c(NC(=O)C2=COCCO2)sc2c1CCCC2	none (no result: Sa growth inh)
CC(C)CS(=O)(=O)c1oc(-c2cccs2)nc1S(=O)(=O)c1ccccc1	Sa growth inh 23
CS(=O)(=O)c1ncc(Cl)c(C(=O)Nc2cccc(Cl)c2)n1	Sa growth inh 0.2
N#C/C(=C\c1ccc(-c2ccc(S(N)(=O)=O)cc2)o1)c1ccc(Cl)cc1	none (no result: Sa growth inh)
O=C(O)c1cccc(Oc2cccc(C(F)(F)F)c2)c1	none
CC1COc2c(N3CCN(C)CC3)c(F)cc3c(=O)c(C(=O)N4CCN(c5ncccn5)CC4)cn1c23 (stereo not given)	none
Cc1nc2ccccc2n1CCc1nc2c3ccccc3nc(=S)n2[nH]1	none
COC(=O)c1nc2ccccc2n1Cc1ccc(C)cc1	Sa growth inh 45.3
COc1cccc(OCc2nnc(SCc3ccccc3)n2C)c1	Sa growth inh 3.8
CCN1CCCC1CNC(=O)Nc1ccc(Cl)c(Cl)c1 (stereo not given)	Sa growth inh 0.6
CN(C)S(=O)(=O)c1ccc(=S)[nH]c1	Sa growth inh 38
CC1(C)SC(c2ccc(C3NC(C(=O)O)C(C)(C)S3)cc2)NC1C(=O)O (stereo not given)	none
Fc1ccccc1-c1ncc(-c2ccc(Cl)cc2)o1	none (no result: Sa helicase inh)
CC1CN(CC(O)COC(C)c2ccc(Cl)cc2)CC(C)O1 (stereo not given)	none
Oc1ccccc1/C=N/[n+]1ccccc1	none
CN1N=C(C(=O)Nc2nc3ccc(F)cc3s2)CCC1=O	none (no result: Sa growth inh)
CC1CCCCN1S(=O)(=O)c1ccc(C(=O)Nc2nnc(C3CC3)o2)cc1 (stereo not given)	Sa growth inh 0.0
CCc1ccc(NC(=O)N(Cc2ccc3c(c2)OCO3)C2CCN(CC)CC2)cc1	none
COc1ccc(CNC(=O)C(C)Sc2nc3ccccc3n2C)cc1 (stereo not given)	none
CC(C)(C)OC(=O)CSc1nnc(-c2cc(Cl)ccc2Cl)n1N	none
c1ccc(-c2ccc3c(c2)c2c4n3CCN=C4CCC2)cc1	Sa growth inh -0.2
COc1cccc(C(=O)NCc2ccc3c4c(cccc24)C(=O)N3)c1	none
C[C@H]1O[C@@H](n2cc(F)c(=O)[nH]c2=O)[C@H](O)[C@@H]1O	Sa growth inh 1.1 (no result: Sa helicase inh)
O=C(CNC(=O)C1CCCCC1)OCc1cc(=O)n2cc(Br)ccc2n1	none
Nc1ccn([C@@H]2O[C@H](CO)[C@@H](O)C2(F)F)c(=O)n1	Sa growth inh 0.3 (no result: Sa helicase inh)
O=C(Oc1ccc(Oc2ccccc2)cc1)c1cccs1	none (no result: Sa helicase inh)
O=C(Oc1ccccc1OC(=O)c1ccccc1)c1ccccc1	none
Cc1ccc(C(=O)OCN2C(=O)c3ccccc3C2=O)cc1	none
O=C(CN1CCC(N2CCCCC2)CC1)c1ccc(F)cc1	none
CS(=O)(=O)CCC(C(=O)n1nnc2ccccc21)N1C(=O)c2ccccc2C1=O (stereo not given)	none
CCC(=O)O[C@H]1[C@H](O[C@@H]2[C@@H](C)[C@H](O[C@H]3C[C@@](C)(OC)[C@@H](O)[C@H](C)O3)[C@@H](C)C(=O)O[C@H](CC)[C@@](C)(O)[C@H](O)[C@@H](C)C(=O)[C@H](C)C[C@@]2(C)O)O[C@H](C)C[C@@H]1N(C)C	Sa growth inh -0.9 (no result: Sa helicase inh)
Oc1c(C(O)(C(F)(F)F)C(F)(F)F)ccc2cccnc12	Sa growth inh -0.3
COc1ccc2[nH]c(C)cc(=S)c2c1	none
